DAT uptake mod: changed hDAT dopamine uptake under cocaine IC80, either direction, primary screen, cocaine antagonist project, cell-based, LLC-PK1 hDAT, [14C]-dopamine uptake, MLSMR; LLC-PK1 hDAT cells, [14C]-dopamine uptake with cocaine IC80; actives deviate in either direction; 110,000 compounds, 1.3% hits; Sodium-dependent dopamine transporter (Homo sapiens), Q01959; B-score at 10 µM;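 active = Z score or B-score, a plate-position-corrected score, falls beyond the plate's 99.7% confidence bounds, in either direction; inactive = both scores lie inside the 99.7% bounds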;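 also: scored against the spread of the other compound wells on the same plate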
PostGolgi ctrl: growth inhibition of yeast control strain, primary screen, counter-screen for post-Golgi transport modulator project; AID 738, 2007; efflux-deficient yeast background strain, growth absorbance A615, 16 h; 98,000 compounds, 5% hits; inhibition, % at 10 µM
Cav3 T inh: Cav3.2 calcium influx blockers – cell-based, Fluo-4 calcium fluorescence, FDSS, MLSMR library, primary screen; Voltage-dependent T-type calcium channel subunit alpha-1H (Homo sapiens), O95180; 100,000 compounds, 4% hits; AID 449739, 2010; Cav3.2-expressing cells; hits give low values; B-score at 10 µM;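 active = single-dose well whose peak fluorescence ratio is a statistical outlier from its plate by either plate-standardised score or position-corrected B-score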
Target sequence (O95180 whole entry, looked up): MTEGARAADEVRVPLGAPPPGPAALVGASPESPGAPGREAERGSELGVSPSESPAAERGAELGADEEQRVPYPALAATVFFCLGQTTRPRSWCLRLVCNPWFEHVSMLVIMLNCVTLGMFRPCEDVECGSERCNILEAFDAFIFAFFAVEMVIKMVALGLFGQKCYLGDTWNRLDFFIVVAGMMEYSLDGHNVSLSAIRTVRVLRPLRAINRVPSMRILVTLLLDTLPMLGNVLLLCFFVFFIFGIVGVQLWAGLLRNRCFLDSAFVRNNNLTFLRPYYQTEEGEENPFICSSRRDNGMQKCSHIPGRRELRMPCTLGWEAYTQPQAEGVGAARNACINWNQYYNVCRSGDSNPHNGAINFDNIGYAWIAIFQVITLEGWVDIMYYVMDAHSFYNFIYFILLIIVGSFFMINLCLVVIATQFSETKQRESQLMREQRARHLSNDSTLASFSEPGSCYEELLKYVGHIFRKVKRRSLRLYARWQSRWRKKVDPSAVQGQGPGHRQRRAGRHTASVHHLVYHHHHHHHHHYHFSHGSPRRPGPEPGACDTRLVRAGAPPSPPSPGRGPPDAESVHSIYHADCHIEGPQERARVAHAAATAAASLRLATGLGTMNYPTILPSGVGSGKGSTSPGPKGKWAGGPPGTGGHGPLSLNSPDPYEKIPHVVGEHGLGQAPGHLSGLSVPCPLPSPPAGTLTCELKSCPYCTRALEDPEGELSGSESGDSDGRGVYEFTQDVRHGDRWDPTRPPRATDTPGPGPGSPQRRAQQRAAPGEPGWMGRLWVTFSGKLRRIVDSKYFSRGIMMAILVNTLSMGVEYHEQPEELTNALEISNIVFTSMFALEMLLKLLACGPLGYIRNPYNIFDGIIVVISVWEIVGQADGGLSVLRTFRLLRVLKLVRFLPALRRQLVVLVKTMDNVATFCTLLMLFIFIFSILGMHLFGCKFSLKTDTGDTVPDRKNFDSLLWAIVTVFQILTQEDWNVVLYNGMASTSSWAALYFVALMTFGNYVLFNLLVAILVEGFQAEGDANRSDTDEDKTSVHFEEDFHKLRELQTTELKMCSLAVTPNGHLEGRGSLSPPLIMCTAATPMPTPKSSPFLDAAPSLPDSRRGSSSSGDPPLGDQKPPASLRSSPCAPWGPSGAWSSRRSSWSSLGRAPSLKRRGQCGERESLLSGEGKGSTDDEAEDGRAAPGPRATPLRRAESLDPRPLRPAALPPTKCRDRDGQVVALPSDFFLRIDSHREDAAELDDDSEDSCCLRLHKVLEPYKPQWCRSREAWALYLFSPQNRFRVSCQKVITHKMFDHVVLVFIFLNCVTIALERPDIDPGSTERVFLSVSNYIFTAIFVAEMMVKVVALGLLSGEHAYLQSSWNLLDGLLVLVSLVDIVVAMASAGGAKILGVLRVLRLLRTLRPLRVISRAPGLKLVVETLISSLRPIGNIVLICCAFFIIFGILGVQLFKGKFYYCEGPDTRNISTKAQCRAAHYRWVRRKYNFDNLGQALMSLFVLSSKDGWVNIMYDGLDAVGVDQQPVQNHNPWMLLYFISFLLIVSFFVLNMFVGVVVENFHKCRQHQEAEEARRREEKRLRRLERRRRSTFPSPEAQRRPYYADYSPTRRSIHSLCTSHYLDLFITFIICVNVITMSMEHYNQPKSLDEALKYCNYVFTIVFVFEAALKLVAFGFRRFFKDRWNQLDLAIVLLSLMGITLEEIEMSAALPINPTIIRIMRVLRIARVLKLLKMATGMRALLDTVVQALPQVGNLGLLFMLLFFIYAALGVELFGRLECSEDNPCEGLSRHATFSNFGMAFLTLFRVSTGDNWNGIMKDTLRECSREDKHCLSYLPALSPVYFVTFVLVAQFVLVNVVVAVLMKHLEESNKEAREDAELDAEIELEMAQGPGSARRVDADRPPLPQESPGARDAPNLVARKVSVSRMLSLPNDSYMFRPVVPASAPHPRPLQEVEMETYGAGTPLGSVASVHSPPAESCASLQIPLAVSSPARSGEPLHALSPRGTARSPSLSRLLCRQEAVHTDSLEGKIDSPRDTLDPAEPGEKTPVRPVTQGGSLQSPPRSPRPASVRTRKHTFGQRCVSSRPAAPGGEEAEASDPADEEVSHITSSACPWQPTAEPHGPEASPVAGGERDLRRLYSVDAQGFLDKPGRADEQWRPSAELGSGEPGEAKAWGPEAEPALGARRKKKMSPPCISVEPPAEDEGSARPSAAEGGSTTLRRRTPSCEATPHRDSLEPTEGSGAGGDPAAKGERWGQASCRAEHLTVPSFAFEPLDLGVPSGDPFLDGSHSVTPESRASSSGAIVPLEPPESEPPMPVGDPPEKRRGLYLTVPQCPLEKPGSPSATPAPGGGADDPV
PostGolgi yeast: phenotypic screen on post-Golgi transport, primary screen | post-Golgi transport phenotypic cell assay | inhibition, % at 10 µM | 98,000 compounds, 0.9% hits | AID 739, 2007;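 also: yeast cells grown in 1536-well plates; yeast grown about 18 h at 30C before absorbance read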
PLAP activator: PLAP enzyme activators, biochemical, luminescence, HTS; AID 696, 2007; 96,000 compounds, 1.2% hits; activation fold at 20 µM; Alkaline phosphatase, placental type (Homo sapiens), P05187; purified PLAP enzyme, luminescent substrate read-out; hits give high values; in the data active = activation fold above about 2
Starred values were filed as active, the others as inactive; . = no result given. Hits are enriched below; roughly 9.6% of the tested compounds scored in any of these assays. Rule as the data show it, unless noted: active = inhibition above about 30%; inactive = the rest.

SMILES	DAT uptake mod	PostGolgi ctrl	Cav3 T inh	PostGolgi yeast	PLAP activator
N#Cc1c(C(F)(F)F)cc(-c2ccco2)nc1SCc1ccccn1	0.4	9	-0.066	14	1.1
Cc1ccc(O)c(-c2cc(-c3ccccc3F)[nH]n2)c1	-0.52	67*	-0.037	17	0.9
CC(C)(C)OC(=O)N1CCC2(CC1)Oc1ccc(F)cc1C(=O)C21CC(c2ccccc2)=NO1 (stereo not given)	0.033	.	-1.3	.	.
CCCCN1C(=S)SC(C)(C)C1/[N+]([O-])=C/c1cccnc1 (stereo not given)	-0.071	11	-0.011	1	0.8
CN(CCOC(=O)c1ccc2c(c1)OCCO2)Cc1ccccc1	2.5	0	-0.15	-4	1.4
O=C(CCNc1ccc(Cl)c(C(F)(F)F)c1)c1ccco1	0.31	16	-5.1*	-5	0.9
COc1ccc(NC(=S)NC(NC(=O)c2cccc(Cl)c2)C(Cl)(Cl)Cl)c([N+](=O)[O-])c1 (stereo not given)	0.24	.	-4.9*	.	.
CCC(=O)n1nc(-c2ccc(OC)cc2)nc1N	-9.5*	5	0.33	6	0.9
O=C(CSc1nnc(-c2ccccn2)n1Cc1ccco1)c1ccccc1	1.3	31*	-0.33	2	1
COc1cccc(/C=N/NC(=O)CSc2nnc(C)n2-c2ccccc2)c1O	.	-5	.	0	2.1*
CCCN1C(=O)/C(=C/c2ccc(N3CCCC3)c(C)c2)NC1=S	0.025	15	-7.1*	2	0.7
Cc1ccc(-c2cc(C(F)F)n3ncc(C(=O)N4CCN(c5ccccn5)CC4)c3n2)cc1	0.88	28	-5.3*	10	1.5
CNC(=O)CN(c1ccc(C(C)C)cc1)S(C)(=O)=O	-1.6	7	0.38	-3	0.9
CCn1c2ccccc2c2cc(/C=N/NC(=O)c3cccc(C)c3)ccc21	1.5	34*	-4.2*	-2	1
O=c1cc(-c2ccccc2)[nH]n1-c1nc2ccccc2[nH]1	-1.4	4	-5.6*	-5	2.1*
Cc1nc(SCC(=O)NCc2ccc3c(c2)OCO3)c(C#N)c2c1CCCC2	0.27	9	-4*	8	0.7
Cc1cccc(-c2nc(CN3CCCC(C(=O)NC4CCCCCC4)C3)c(C)o2)c1 (stereo not given)	-0.18	5	-6.9*	2	1.2
CCC(C(=O)O/N=C(\N)c1ccc(Cl)cc1)c1ccccc1 (stereo not given)	-0.93	15	-5.6*	-3	0.7
Cc1sc2nc(SCc3nnc(-c4cccs4)o3)n(C3CCCC3)c(=O)c2c1C	0.17	30*	-3.5	26	1.4
Cc1ccc(/C=N/n2c(COc3ccccc3)n[nH]c2=S)s1	-0.96	9	-0.045	1	1
CCC(=O)NCCc1nc2cc(NC(=O)c3ccccc3OC)ccc2n1C	0.8	-1	0.099	3	1.6
c1ccc(OCCCc2nc(-c3ccccn3)no2)cc1	1.7	-2	0.65	5	1
COc1ccccc1NC(=O)C(NC(=O)OC(C)(C)C)C(C)OCc1ccccc1 (stereo not given)	0.17	18	-3	2	1.4
COc1ccc(-n2c(=O)c3ccccc3n(CC(=O)NC3CCCC3)c2=O)cc1	-0.034	37*	.	-2	1
O=C(NCC(c1cccnc1)N1CCN(c2ccccc2F)CC1)c1ccccc1 (stereo not given)	0.16	3	-0.27	10	1.2
SMILES	DAT uptake mod	PostGolgi ctrl	Cav3 T inh	PostGolgi yeast	PLAP activator
Cc1cc(C)c(NC(=O)C(C)c2cccc(C(=O)c3ccccc3)c2)c(C)c1 (stereo not given)	-0.13	5	-5.5*	14	0.9
CCn1nc([N+](=O)[O-])c(C(C#N)c2nc3cc(C(F)(F)F)ccc3s2)c(Cl)c1=O (stereo not given)	-0.65	36*	-5.2*	17	1
CCOC(=O)c1ccc(NC(=O)C2CCN(S(=O)(=O)c3ccccc3)CC2)cc1	0.79	.	-0.53	.	.
Clc1ccccc1OCc1nc(-c2ccncc2)no1	0.89	11	2	1	0.8
COc1ccc(-n2ncc(N(C)n3cccc3)c(Cl)c2=O)cc1	0.26	2	.	2	0.9
CCOC(=O)c1cc2sccc2n1CC(=O)N1CCCC1	-0.17	14	-1.7	-4	1.1
CCOc1ccc(CC(=O)Nc2sc(Cc3ccccc3)cc2C(N)=O)cc1OCC	0.56	3	0.02	5	1.1
CCOC(=O)c1ccc(-c2c(C(=O)OCC)oc3cc(O)c(CC)cc3c2=O)o1	0.067	12	-0.83	-10	1.3
CCOC(=O)c1ccc(NC(=S)NNC(=O)C2(C)CC2(Cl)Cl)cc1 (stereo not given)	0.6	.	-3	.	.
CCCn1c(NC(=O)C2CCN(S(=O)(=O)c3cccs3)CC2)nc2ccccc21	1.3	32*	-3	1	1.5
CCCC(=O)NNc1cc(=O)c2c(=O)n(C)c(=O)n(C)c2[nH]1	-0.98	1	-0.3	-7	0.8
COc1cc(Cl)c(C)cc1NC(=O)COC(=O)c1cnc(C)cn1	-0.93	6	0.18	4	0.9
N#Cc1ccc(-c2ccc(F)cc2)nc1SCC(=O)Nc1sc2c(c1C#N)CCC2	-0.086	16	0.097	-30	1
Cc1ccccc1CS(=O)(=O)Cc1ccc(C(=O)NCc2cccnc2)o1	-1.1	2	0.63	-5	1
Cc1noc(C)c1COc1ccc(C(=O)OCc2nnc(-c3ccc(Cl)cc3)o2)cc1	0.85	12	-6.3*	21	1.3
CCOC(=O)c1nnc2c(Br)c(-c3ccccc3)nn2c1C	0.61	.	-1.9	.	.
O=C(Nc1ccncc1)c1ccc(F)cc1	-0.25	0	-0.009	-9	0.9
COc1cccc(/C=N/NC(=O)CO/N=C(\C)c2cccs2)c1OC	3.2*	-2	.	-1	1.1
O=C(Nc1cccnc1)C1CC(c2ccccc2O)=NO1 (stereo not given)	-0.27	11	-1.5	-1	2*
CC1(c2ccc(Cl)c(Cl)c2)NC(=S)N2C1NC(=S)N2c1ccccc1 (stereo not given)	2.1	16	-5.4*	-10	1.3
COc1c(F)c(F)c(C(=O)Nc2ccc(N3CCN(Cc4ccccc4)CC3)cc2)c(F)c1F	-0.25	5	-4.2	-1	1
Cc1ccc(OCc2nn3c(-c4n[nH]c5c4CCC5)nnc3s2)cc1	.	.	.	.	1.2
CC(=O)CSc1nnc(-c2cnccn2)n1-c1ccccc1	.	-1	.	0	1.1
Cc1cc(N2CCN(c3ccccc3)CC2)nc(NCc2ccccc2)n1	-0.55	47*	-0.015	1	0.9
COC(=O)c1sc(NC(=O)c2ccc(Cn3cc(Cl)cn3)o2)c(C#N)c1C	0.074	18	-3.7*	16	1.4

Assay outcomes: PubChem BioAssay, several laboratories
